# Compound activity from PubChem.
# KB-V1 MDR tox: qHTS assay for MDR1-selective chemotherapeutics: Primary screen using the drug-selected MDR subline cells KB-V1. Potency, µM (titrated, usually from 46.1 µM), hits mostly cytotoxic. hit rate 3.4% among 400,000. AID 1347076, 2019. KB-V1 MDR cells viability, CellTiter-Glo, 72 h; note: potency is the fitted concentration of half-maximal effect; % is set by controls: 0 for no effect and ±100 for the full control effect; nearly all actives have a fitted effect of over 60% in size
#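 Potencies derive from concentration-effect curves fitted to normalized luminescence (CellTiter-Glo) of KB-V1 cells treated for 72 h at 37 degrees C in phenol-red-free DMEM containing 10% FBS.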
# KB-3-1 cytotox: qHTS assay for MDR1-selective chemotherapeutics: Primary screen using the parental adenocarcinoma cell KB-3-1. KB-3-1 viability, CellTiter-Glo ATP luminescence, 72 h. Potency, µM (series often up to 46.1 µM), usual class: cytotoxic. hit rate 1.4% among 400,000; note: potency is the fitted concentration of half-maximal effect; % is set by controls: 0 for no effect and ±100 for the full control effect; nearly all actives have a fitted effect of over 60% in size
#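 Luminescent ATP read-out (CellTiter-Glo) measures survival of drug-naive KB-3-1 cells after 72 h compound exposure at 37 °C. Titration series was screened from lowest to highest concentration, with DMSO vehicle plates as background controls.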
# MCF10A rerep: A quantitative high throughput screen for small molecules that induce DNA re-replication in MCF 10a normal breast cells; MCF 10A DNA re-replication, Hoechst nuclear intensity, 48 h; AID 624296, 2012; Potency, µM (highest dose often 46.1 µM), for the others: at the highest dose activity, positive = re-replication, actives largely listed as activators; hit rate 2.9% among 350,000; note: potency is the fitted concentration of half-maximal effect; % of control where 0% means no effect; nearly all actives have a fitted effect of over 50% in size
# hERG WT inh: qHTS for Inhibitors of KCHN2 3.1: Wildtype qHTS; AID 720551, 2013; activity change, % at 1.84 µM; U2OS, BacMam KCNH2, thallium flux FluxOr; hits give low values; Voltage-gated inwardly rectifying potassium channel KCNH2 (Homo sapiens), Q12809; hit rate 0.37% among 340,000;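 active = maximum activity change below -70%; inconclusive = maximum activity change between -70% and -50%; inactive = maximum activity change above -50%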; note: % is set by controls: 0 for no effect and ±100 for the full control effect
# Target sequence (Q12809 whole entry, looked up): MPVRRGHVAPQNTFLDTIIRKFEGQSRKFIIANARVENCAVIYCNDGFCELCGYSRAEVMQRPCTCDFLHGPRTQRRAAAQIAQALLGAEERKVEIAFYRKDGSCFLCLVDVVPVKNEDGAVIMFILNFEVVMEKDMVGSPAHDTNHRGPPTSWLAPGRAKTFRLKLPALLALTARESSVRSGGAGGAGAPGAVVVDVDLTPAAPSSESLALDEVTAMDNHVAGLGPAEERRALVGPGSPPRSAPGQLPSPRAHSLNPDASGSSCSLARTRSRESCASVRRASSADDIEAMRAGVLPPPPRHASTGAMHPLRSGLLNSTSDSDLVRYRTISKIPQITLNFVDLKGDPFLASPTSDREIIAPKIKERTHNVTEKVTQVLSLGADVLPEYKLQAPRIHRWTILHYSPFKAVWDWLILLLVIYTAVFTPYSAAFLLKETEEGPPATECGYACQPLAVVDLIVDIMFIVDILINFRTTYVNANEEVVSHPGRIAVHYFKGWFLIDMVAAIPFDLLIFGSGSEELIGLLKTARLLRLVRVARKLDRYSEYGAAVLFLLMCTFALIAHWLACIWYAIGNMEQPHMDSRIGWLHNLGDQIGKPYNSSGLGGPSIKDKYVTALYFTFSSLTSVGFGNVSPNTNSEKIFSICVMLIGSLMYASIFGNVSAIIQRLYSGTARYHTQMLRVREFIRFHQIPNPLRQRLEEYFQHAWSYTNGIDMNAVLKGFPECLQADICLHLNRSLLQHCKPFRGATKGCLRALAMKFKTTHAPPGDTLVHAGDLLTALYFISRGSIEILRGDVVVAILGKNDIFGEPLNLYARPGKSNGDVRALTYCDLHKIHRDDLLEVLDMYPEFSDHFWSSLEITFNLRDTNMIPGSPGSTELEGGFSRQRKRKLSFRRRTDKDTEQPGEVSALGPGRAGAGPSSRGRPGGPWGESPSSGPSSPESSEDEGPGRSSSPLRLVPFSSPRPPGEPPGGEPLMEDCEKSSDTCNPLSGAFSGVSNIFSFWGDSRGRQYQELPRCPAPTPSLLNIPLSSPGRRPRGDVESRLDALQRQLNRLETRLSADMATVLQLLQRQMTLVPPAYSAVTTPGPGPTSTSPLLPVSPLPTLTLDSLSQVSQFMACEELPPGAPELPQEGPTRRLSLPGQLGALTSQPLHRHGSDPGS
#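 U2OS cells were transduced with wild-type KCNH2 virus (2.03 x 10^8 / mL) for 4 h at room temperature, then cultured overnight at 37 C. Thallium flux was read with FluxOr dye. Rate constants were normalized to DMSO controls.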
# SW480 rerep: A quantitative high throughput screen for small molecules that induce DNA re-replication in SW480 colon adenocarcinoma cells | SW480 DNA re-replication, Hoechst DNA content imaging, 48 h | Potency, µM (doses to about 46.1 µM), for the others: at the top dose re-replication activation, actives largely listed as activators | hit rate 1.8% among 340,000 | AID 624297, 2012; note: potency is the fitted concentration of half-maximal effect; % of control where 0% means no effect; nearly all actives have a fitted effect of over 55% in size
#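 Treated cells incubate 48 hr (37 C, 5% CO2), are stained 40 min with Hoechst, and nuclear fluorescence is enumerated; a rise in nuclei with high DNA signal marks re-replication.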
# KCNH2 3.1 block: qHTS for Inhibitors of KCHN2 3.1: Mutant qHTS; U2OS KCNH2 3.1, thallium flux FluxOr; hits give low values; activity change, % (tested at about 1.8 µM); hit rate 0.95% among 340,000; AID 720553, 2013;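 active = maximum activity change below -70%; inconclusive = maximum activity change from -70% to -50%; inactive = maximum activity change above -50%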;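 note: thallium influx rate constant from kinetic fluorescence after stimulation buffer; % is set by controls: 0 for no effect and ±100 for the full control effect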
#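 Channel expression came from 3.1 mutant virus (1.77 x 10^8 /mL) applied to suspended U2OS cells for 4 h. Flux was tracked with FluxOr dye plus Red40 quencher, and kinetic rate constants normalized to controls.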
# * marks the source's active call; other numbers are inactive results; i = inactive; u = inconclusive; x = no result given. Rows were chosen to be rich in hits. Some 7.6% of all compounds tested hit in one or more screens of this group. Unless noted, calls come from the whole dose curve; as a rule, active = well fitted curve in the direction sought with a large enough effect; inconclusive = small, poorly fitted or top-dose-only effect, or another doubt; inactive = no such curve, though single readings can be large; an effect the other way counts as inactive or inconclusive.
SMILES,KB-V1 MDR tox,KB-3-1 cytotox,MCF10A rerep,hERG WT inh,SW480 rerep,KCNH2 3.1 block
Cc1nn(Cc2ccccc2Cl)c(C)c1C(=O)NCc1ccco1,i,i,2.5%,-4.7,-8.6%,-12.8
CCOc1ccc2nc(N3CCCC(C(=O)N4CCN(CC)CC4)C3)sc2c1 (centres undefined),i,i,0.8%,5.8,-14.0%,-85.6*
O=c1[nH]c2ccccc2n1C1CCCCC1,u,i,-5.4%,-84.1*,-7.3%,2.8
COc1cc(/C=N/O)cc(Br)c1OCC(=O)NCc1ccccc1,16.4µM*,i,-38.8%,0.9,10.4%,16.7
CCN(CC)CCN(C(=O)c1ccc(C(=O)c2ccccc2)cc1)c1nc2cc3c(cc2s1)OCO3,i,i,10.2%,13.4,-8.4%,-14.6
O=Cc1ccc(N2N=C(c3ccccc3)CC2c2ccccc2)cc1 (centres undefined),i,i,u,-17.9,u,-10.7
O=C(Nc1ccccc1N1CCN(C(=O)c2ccc(Cl)cc2)CC1)c1cccc([N+](=O)[O-])c1,i,i,u,-123.3*,4.2%,-102.5*
COc1ccc(Br)cc1/C=C/C(=O)Nc1ccc2ccccc2c1,i,i,u,-3.9,-1.9%,-6.3
O=C1CN(C(=O)COC(=O)CNS(=O)(=O)/C=C/c2ccccc2)c2ccccc2N1,i,i,3.0%,x,-95.5%,3.3
COc1ccc(-n2c(C)cc(C(=O)CN3CCC(C)CC3)c2C)cc1,i,i,0.581µM*,12.4,-44.6%,-0.8
CC(C)n1cnc2c(NCc3ccccc3)cc(N[C@H](C)CO)cc21,i,u,u,-3.2,0.651µM*,2.4
O=C(/C=C/c1c(Cl)nc2ccccn12)Nc1ccc(F)cc1,i,i,0.7%,5.2,-6.1%,-12.7
COc1ccc2c(c1)C(CC(C)=O)N(c1ccc(-c3cccs3)cc1)C(c1ccsc1)=C2 (centres undefined),i,10.3µM*,x,x,x,x
Cc1csc(NC(=O)c2cc3c(s2)CCCCC3)n1,u,i,16.4µM*,-4.4,11.7%,-6.7
CCCNC(=O)CCNS(=O)(=O)c1ccc2c(c1)c(=O)n(C)c(=O)n2C,i,i,x,x,x,x
Cc1ccc(S(=O)(=O)N(CC(=O)NCCC2=CCCCC2)Cc2ccccc2F)cc1,u,i,u,0.3,u,-5.3
CCOC(=O)c1c(Cl)c(C)nn1-c1nc(OC)cc(OC)n1,2.91µM*,u,-50.1%,-2.9,-329.7%,15.2
COc1cccc(-n2c(=O)c3c4c(sc3n(Cc3ccc(C)cc3)c2=O)CCCC4)c1,i,i,x,x,x,x
COc1ccc(S(=O)(=O)N2CCCc3ccccc32)cc1[N+](=O)[O-],u,4.11µM*,4.11µM*,12.9,20.6µM*,-9.6
CCOc1c(Cl)cc(CNc2ccc(N3CCCC3)cc2)cc1OC,i,u,u,3.3,10.3µM*,-5.2
O=C(CCNS(=O)(=O)c1ccc(F)c(F)c1)NCCN1CCOCC1,i,i,-2.0%,2.5,-2.9%,12.5
Cc1cc(C(C)(C)C)cc(C)c1C[n+]1ccc2ccccc2c1,i,1.64µM*,u,-4.1,2.3%,3.4
COC(=O)CNC(=O)CNC(=O)Nc1ccccc1Cl,i,i,-0.6%,-12.2,0.8%,-76.7*
CN(Cc1ccccc1)C(c1cc2ccccc2o1)c1nnnn1C(C)(C)C (centres undefined),i,u,x,x,x,x
O=C(c1ccccc1O)N1N=C(c2ccccc2)CC1(O)C(F)(F)F (centres undefined),i,i,20.6µM*,0.6,u,-12.3
SMILES,KB-V1 MDR tox,KB-3-1 cytotox,MCF10A rerep,hERG WT inh,SW480 rerep,KCNH2 3.1 block
CC(=O)CC1=NC(C)(C)Cc2ccccc21,i,i,0.4%,10.6,-18.7%,2.6
COc1ccc2[nH]c(=O)c(CN(CC3CCCO3)C(=O)Nc3ccc(F)cc3)cc2c1 (centres undefined),2.59µM*,13µM*,u,-0.2,1.0%,1.0
CCC1=NN(C(=O)c2ccccc2O)C(O)(c2ccccc2)C1 (centres undefined),u,u,u,-7.3,16.4µM*,-4.5
CCC(Oc1ccccc1)C(=O)Nc1ccccc1C(=O)N1CCCCC1 (centres undefined),11.6µM*,i,11.9%,0.6,-4.5%,-4.8
Cc1cc(N2CCN(C)CC2)nc2ccc(NC(=O)CCC(=O)N3CCN(c4ccc([N+](=O)[O-])cc4)CC3)cc12,i,i,18.4µM*,18.4,u,8.7
O=C(NC(=S)Nc1ccc(Cl)cn1)C(c1ccccc1)c1ccccc1,u,18.4µM*,14.6µM*,-3.0,u,10.2
CC(=O)Nc1ccc(/C=C/c2ccccn2)cc1,i,u,x,x,x,x
CCCCNC(=O)CCC(=O)Nc1ccc2nc(N3CCOCC3)cc(C)c2c1,i,i,7.4%,2.5,0.3%,-46.6
COc1ccc(Cl)cc1NC(=O)CN(C)S(=O)(=O)c1ccc2c(c1)CCCN2C(C)=O,i,u,x,x,x,x
Cc1cc2occ(CC(=O)NCc3cccs3)c2cc1C(C)C,20.6µM*,i,5.8%,1.0,-1.8%,17.1
CN1CCC(N(C)C(=O)c2ccccc2Nc2ccc(SC(F)F)cc2)CC1,i,i,8.2µM*,30.4,-4.5%,-22.1
Cc1noc(/C=C/N(C)C)c1S(=O)(=O)N1CCCC(C(=O)NCc2ccc(Cl)cc2)C1 (centres undefined),u,i,u,-18.9,1.6%,-10.9
COc1ccc(CN(C)C(=O)c2cc(S(=O)(=O)N3CCOCC3)ccc2N2CCCC2)cc1,u,i,-35.9%,1.4,-103.2%,6.6
O=S(=O)(c1ccc(N2CCCC2c2nc3ccccc3s2)nc1)N1CCOCC1 (centres undefined),8.2µM*,i,3.9%,3.3,-1.2%,7.4
CCOC(=O)c1[nH]c(C)c(C(=O)OCC(=O)NCc2ccc(Cl)cc2)c1C,i,i,0.3%,-23.9,-1.7%,10.7
N#Cc1ccc(S(=O)(=O)N2CCCN(c3nc4ccc(Cl)cc4s3)CC2)cc1,u,i,-5.5%,-74.0*,17.4%,-94.7*
